# Out of some 16,000 compounds screened, about 2,600 (16%) were called active. About 20% were inconclusive and are not listed. The list is a sample of the results. Unmarked numbers belong to inactive results. Calls come from the whole dose curve; as a rule, active = well fitted curve in the direction sought with a large enough effect; inconclusive = small, poorly fitted or top-dose-only effect, or effect the other way; inactive = no such curve, though single readings can be large or run the other way.
# Target: Cytochrome P450 2D6 (Homo sapiens) (UniProt P10635)
# Sequence (P10635 whole entry, looked up): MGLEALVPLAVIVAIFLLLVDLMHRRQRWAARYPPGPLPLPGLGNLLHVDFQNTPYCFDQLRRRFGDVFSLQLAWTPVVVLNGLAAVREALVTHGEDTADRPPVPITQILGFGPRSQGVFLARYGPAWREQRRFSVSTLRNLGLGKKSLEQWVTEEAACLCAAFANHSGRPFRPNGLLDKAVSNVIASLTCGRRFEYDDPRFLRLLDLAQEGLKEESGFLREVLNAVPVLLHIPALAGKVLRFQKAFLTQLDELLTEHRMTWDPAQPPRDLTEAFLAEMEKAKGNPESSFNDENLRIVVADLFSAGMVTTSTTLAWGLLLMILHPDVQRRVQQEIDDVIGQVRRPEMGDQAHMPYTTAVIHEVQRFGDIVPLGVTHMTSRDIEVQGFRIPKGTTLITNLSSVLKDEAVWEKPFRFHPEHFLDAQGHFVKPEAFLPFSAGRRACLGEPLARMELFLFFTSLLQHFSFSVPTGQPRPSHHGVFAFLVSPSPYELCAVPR
# Assay: Cytochrome panel assay with activity outcomes
# Conditions: recombinant CYP, pro-luciferin dealkylation, luminescence, p450-cyp2d6; series mostly up to 57.1 µM; activity, negative = inhibition: at the top concentration
# % is set by controls: 0 for no effect and ±100 for the full control effect.
SMILES,"activity, negative = inhibition",AC50
COc1ccc2c(=O)cc(-c3ccncc3)oc2c1OC,12.2% [at 11.4 µM],–
Clc1ccccc1-c1nc(NCc2cccs2)c2ccccc2n1,–,12.6 µM (active)
COc1ncc2nc(C)c(=O)n(C3CC3)c2n1,-6.88%,–
CN1CCN(c2ccc([N+](=O)[O-])cc2S(=O)(=O)N2CCOCC2)CC1,-7.09%,–
Cn1c(=O)n(C)c2cc(/C=N/n3cnnc3)ccc21,21.8%,–
CC(=O)NCCc1ccc(O)c(O)c1,-0.325%,–
CCN(CC)CCCCCCCCOC(=O)c1cc(OC)c(OC)c(OC)c1,–,31.6 µM (active)
CCOc1ccc(NC(=O)Cn2nnc(C(=O)NCc3ccccc3OC)c2N)cc1,29.3%,–
CCC(=O)OCc1c(C(F)(F)F)nn(C)c1Sc1ccc(F)cc1,-17.1%,–
COC(=O)N1CCC2(CC1)CCN(c1ccncc1)CC2,3.16%,–
Cc1noc(C)c1-c1cncnc1Nc1ccccc1,-7.49%,–
CCOc1ccccc1NC(=O)CSc1nnc(-c2cnccn2)n1C,–,12.6 µM (active)
O=C(NCCc1ccccc1)C(=O)NCC1(c2ccccc2)CCCC1,22.4%,–
CCCCC1(C)NC(=O)c2c(C)sc(C(=O)OCC)c2N1 (stereo not given),5.24%,–
O=C(c1cccc(F)c1)N1CCC2(CCCN(Cc3ccncc3)C2)CC1,–,7.94 µM (active)
COc1ccc(-c2cc(CNC(C)=O)on2)cc1,21.2%,–
O=S(=O)(O)c1cc(N=Nc2cccc3ccccc23)c(O)c2ncccc12,-9.94% [at 11.4 µM],–
Cc1ccc(NC(=O)Nc2nc(-c3ccc(C)s3)cs2)cc1,-3.69%,–
O=S1(=O)[C@H]([C@H]2CC3c4ccccc4C2c2ccccc23)[C@@H](N2CCCCC2)[C@@H]1c1ccccc1,–,3.16 µM (active)
CCOC(=O)N/N=C1/C[C@@H](O)[C@@H](O)[C@@H]2[C@@H]3C(=O)N(Cc4ccc5c(c4)OCO5)C(=O)[C@H]3CC[C@H]12,-9.22% [at 11.4 µM],–
CCn1c(CC(C)C)n[nH]c1=S,-7.94%,–
Cn1cccc1C(=O)N1CCC[C@@]2(CCN(c3ccncc3)C2)C1,-6.49%,–
COCCCNC(=O)c1c(NC(=O)c2cccs2)sc2c1CCCC2,-17.3%,–
CC(=O)N1CCC2(CC1)CN(C(=O)Nc1cccc(C#N)c1)C2,-3.86%,–

SMILES,"activity, negative = inhibition",AC50
O=C(OCc1ccc(Cl)cc1)c1ccccc1C(=O)c1ccccc1,-25%,–
CN1CCN(c2cc(-c3ccccc3C(F)(F)F)ncn2)CC1,-0.967%,–
O=c1cc(-c2ccccc2)[nH]c2nc(Cl)ccc12,3.36%,–
CN1CCN(CCCNC(=O)C2CCN(c3nnc(-n4cccc4)s3)CC2)CC1,-2.02%,–
CCNc1ncc2ncc(=O)n(Cc3ccc(F)cc3)c2n1,-8.79%,–
CC(=O)c1cc(C#N)c(Oc2cccc(C(F)(F)F)c2)nc1C,-61.5%,–
CCOc1ccc(N=C2NC(=O)C(CC(=O)O)S2)cc1 (stereo not given),-2.86%,–
Cc1cc(Br)ccc1NCc1ccccn1,–,15.8 µM (active)
COc1ccc(-c2coc3cc4oc(=O)cc(C)c4cc23)cc1F,-4.68%,–
O=C(NNC(=O)C1CCCCC1)c1cnccn1,-1.43%,–
Cn1c(=O)c2[nH]c(C3CCCC3)nc2n(C)c1=O,10.2%,–
Cc1cccc(NC(=O)CSc2nnc(-c3ccco3)c(-c3ccco3)n2)c1C,–,12.6 µM (active)
COCC(=O)N1CCC2(CCN(Cc3ccccc3OC)CC2)CC1,–,15.8 µM (active)
CC(=O)Nc1cccc(NC(=O)C2CCCN2C(=O)Nc2ccccc2C)c1 (stereo not given),-10.4%,–
CC(=O)NCCc1c(Cc2ccccc2)[nH]c2ccccc12,-11.5%,–
COc1ccc(C2/C(=C(/O)c3ccc(Cl)cc3)C(=O)C(=O)N2CCN2CCOCC2)c(OC)c1 (stereo not given),-38.4%,–
COc1ccc(-c2ccc(/C=C3\C(=O)N(c4ccccc4)N=C3c3ccccc3)o2)c([N+](=O)[O-])c1,–,inactive
CCCC(=O)Nc1nnc(CCN2CCCCC2)s1,–,15.8 µM (active)
CN(C(=O)c1c(O)c2ccccc2n(C)c1=O)c1ccccc1,-7.86%,–
O=C(Nc1cccc(F)c1)Nc1ccccn1,-28.3%,–
Cc1nnc(NC(=O)c2cccc(NC(=O)C(C)C)c2)s1,-16.4%,–
CC1(C)[C@@H]2CC[C@]1(C)[C@@H](OC(=O)CSC#N)C2,-15% [at 11.4 µM],–
CC(C)(C)c1ccc(OCC(=O)N/N=C/c2cc(Br)ccc2OC(=O)c2ccco2)cc1,28.3%,–
Cc1ccc(S(=O)(=O)O[C@H]2C[C@@H](C(C)(C)C)CC[C@@H]2c2ccccc2)cc1,-9.43% [at 11.4 µM],–

SMILES,"activity, negative = inhibition",AC50
CC1=NN(c2ccc(C)cc2C)C(=O)C1C(c1ccccc1)C1C(=O)N(c2ccc(C)cc2C)N=C1C (stereo not given),-4.48%,–
CCCn1nc(Oc2nc(NCC)nc(NCC)n2)ccc1=O,-6.81%,–
Cc1noc(C)c1C(=O)N1CCC[C@@]2(CCN(C(=O)Nc3cccc(F)c3)C2)C1,1.31%,–
Fc1ccc(C2=Nn3c(Cc4ccccc4F)nnc3SC2)cc1,-7.98%,–
O=C1[C@H]2CCn3c(=O)n(-c4ccccc4)c(=O)n3[C@H]2[C@H](O)[C@H]2O[C@@H]12,-6.63% [at 11.4 µM],–
COC(=O)CSc1ncc(OC)c(OC)n1,-7.49%,–
CCOC(=O)c1[nH]c(C(=O)O)c(CCC(=O)OC)c1C,1.16%,–
CCC/C=C(\CCC)C(NC(=O)c1ccc(C(F)(F)F)cc1)c1ccccc1 (stereo not given),–,7.94 µM (active)
CCNC(=O)c1ccc(-n2nc(C)cc2-c2ccccc2)cc1,6.71%,–
CCCC(=O)N1CCN(c2ccc(NC(=O)c3sc4ccccc4c3Cl)cc2)CC1,19.9%,–
Cc1ccc(OCC(O)Cn2c3ccccc3c3ccccc32)cc1 (stereo not given),–,6.31 µM (active)
CC(C)C(=O)N[C@@H]1CCCN1C(=O)/C=C\c1ccccc1,-16.8% [at 11.4 µM],–
CN1CCN(c2ncc3nc(-c4cccs4)c(=O)n(C[C@H]4CCCO4)c3n2)CC1,-2.95%,–
O=C(NCCCN1CCCC1=O)c1ccc(CNS(=O)(=O)c2ccc(F)cc2)cc1,-13%,–
CC(=O)N1CCC2(CC1)CN(c1ccccc1)C2,3.1%,–
O=C(O)c1cc2c(cc1S(=O)(=O)O)[C@H]1[C@@H]([C@H]3[C@H]2[C@@]2(Cl)C(Cl)=C(Cl)[C@]3(Cl)C2(Cl)Cl)[C@]2(Cl)C(Cl)=C(Cl)[C@@]1(Cl)C2(Cl)Cl,-3.51% [at 11.4 µM],–
CCCCOc1ccc(C(=O)NCc2ccco2)cc1,-28.9%,–
CC12CS(=O)(=O)CC1SC(=S)N2c1ccccn1 (stereo not given),-5.58%,–
CCc1cc2c(=O)c(-c3nc4ccccc4[nH]3)coc2cc1OC(=O)N1CCOCC1,-17.4%,–
N[C@@H](Cc1ncccn1)C(=O)O,-1.91% [at 11.4 µM],–
COc1ccc(C(=O)NNC(=O)Cc2ccc(-c3ccccc3)cc2)cc1OC,-6.09%,–
CCOc1cc(/C=C2/SC(=O)N(CC(=O)N3CCc4ccccc4C3)C2=O)ccc1OCC(=O)O,1.37%,–
CC1CC(C)CN(CCCNC(=O)C2CCCN(c3nnc(N4CCCC4=O)s3)C2)C1 (stereo not given),-18.7%,–
COc1cccc(CNC(=O)C2CCN(S(=O)(=O)N3CCCCC3)CC2)c1,-15.4%,–

SMILES,"activity, negative = inhibition",AC50
CCCCOC(=O)C1=C(C)Nc2ncnn2C1c1cc(OC)ccc1OC (stereo not given),-4.71%,–
Cc1ccc(-n2nnnc2-c2cnc3ccc(Cl)cc3c2-c2ccccc2)cc1,-3.88%,–
CCN(CC)CC#CCC(C)(c1ccccc1)c1ccccc1,–,0.891 µM (active)
O=c1ncn(-c2ccccc2F)c2ncccc12,23.3%,–
CCOC(=O)CCN1C(=O)[C@H]2[C@H]3[C@H](O)[C@H](O)C/C(=N/OC[C@@H](O)COCc4ccco4)[C@@H]3CC[C@@H]2C1=O,7.94% [at 11.4 µM],–
COc1cccc(NC(=O)COC(=O)c2c3c(nc4ccccc24)CCC(C)C3)c1 (stereo not given),–,7.94 µM (active)
Cc1nn(-c2ccccc2)c(Cl)c1C(=O)Nc1c(C)n(C)n(-c2ccccc2)c1=O,6.41%,–
O=C(Nc1c2c(nn1-c1ccc(F)cc1)CS(=O)(=O)C2)C12CC3CC(CC(C3)C1)C2,-0.0135%,–
O=C(CSc1ccccc1C(=O)O)NCc1ccco1,32.7%,–
O=C(O)Cc1ccc2c(c1)N(S(=O)(=O)c1cccc(C(F)(F)F)c1)CC(C(=O)O)O2 (stereo not given),2.47%,–
Cc1cnn(-c2ccc3nnc(-c4ccc(Cl)cc4)n3n2)c1,-4.72%,–
CCNc1ncc2nc(-c3cc(F)cc(F)c3)c(=O)n(-c3ccccc3)c2n1,–,0.1 µM (active)
CC(=NC1CCCCC1)c1ccccc1O,-7.44% [at 11.4 µM],–
CCOC(OCC)P(=O)(O)CCCNCc1ccc(Cl)c(Cl)c1,8.85%,–
CS(=O)(=O)N1CCC2(CC1)CN(c1cccc(-c3ccccc3)c1)C2,-0.816%,–
COc1ccccc1-c1ccc2ncnc(N3CCOCC3)c2c1,-15.7%,–
O=C(c1ccccc1)N1CCSC1=S,2.21%,–
COc1ccc(C2C(C(=O)N3CCN(C)CC3)c3ccccc3C(=O)N2C2CCCCC2)cc1 (stereo not given),-5.85%,–
COc1ccc(-c2nc3cnc(OC)nc3n(-c3ccc(OC)cc3)c2=O)cc1,5.64%,–
Cc1cc(=O)[nH]c(-n2[nH]c3c(c2=O)CCCC3)n1,-15.2%,–
O=C(Nc1nc(-c2ccccc2)cs1)c1cccc([N+](=O)[O-])c1,11.3%,–
Cc1oc(-c2ccccc2F)nc1CSCC(=O)NCc1ccc2c(c1)OCO2,–,2.24 µM (active)
Fc1ccc(Nc2nc(-c3ccoc3)nc3ccccc23)cc1,-18.4%,–

# Source: PubChem BioAssay AID1851 (National Center for Advancing Translational Sciences (NCATS), 2009)
